Rows were chosen to be rich in hits. Some 3.3% of all compounds tested hit in one or more screens of this group.
HCV inh – HCV inhibition | Huh7.5.1 HCVcc-Cre infection, luciferase reporter, 44 h | Potency, µM (highest dose often 41.8 µM), inactives show at the highest dose activity change, negative = inhibition, hits mostly inhibitors | hit rate 3.4% among 340,000 | AID 651820; also: % is scaled to controls: 0 for no effect and ±100 for the full control effect
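After 44 h co-culture of compound, cells and HCVcc-Cre (~0.5 moi), substrate is added for 15 min at room temperature and luciferase measured over 15 sec. Cells were seeded at 1,000/well and pre-cultured 4 h.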
VACV mCherry inh – vaccinia inhibition (mCherry reporter). Potency, µM (titrated, usually from 36.5 µM), for the others: top-dose activity change, negative = inhibition, actives largely listed as inhibitors. Vaccinia virus mCherry reporter infection, fluorescence. hit rate 0.63% among 310,000; calls by dose curve; tested in A549 cells; also: % is scaled to controls: 0 for no effect and ±100 for the full control effect; nearly all actives have a fitted effect of over 35% in size
Vaccinia Venus – vaccinia inhibition (Venus reporter) | Vaccinia virus Venus reporter expression, fluorescence | Potency, µM (titrated, usually from 36.5 µM), without a hit: at the highest dose activity change, negative = inhibition, usual class: inhibitors | hit rate 0.46% among 330,000 | AID 720580; calls by dose curve; tested in A549 cells; also: % is scaled to controls: 0 for no effect and ±100 for the full control effect; nearly all actives have a fitted effect of over 30% in size
HCV confirm – confirmation of hepatitis C virus inhibitors; Potency, µM (titrated, usually from 41.8 µM), without a hit: at the highest dose activity, negative = inhibition, actives largely listed as inhibitors; hit rate 78% among 640; HCVcc-Cre infectious virus cell assay, luciferase, inhibition; AID 720575; shares compounds with HCV inh; also: nearly all actives have a fitted effect of over 80% in size
HCV host tox – host cell cytotoxicity counter-screen for HCV inhibitors. hit rate 22% among 640. shares compounds with HCV inh. Potency, µM (top dose mostly 41.8 µM), for the others: at the highest dose activity change, negative = cytotoxicity, hits mostly inhibitors. HCV host cell line cytotoxicity counterscreen. AID 720576;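 also: 44 h compound exposure; % is scaled to controls: 0 for no effect and ±100 for the full control effect; nearly all actives have a fitted effect of over 55% in size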
An asterisk follows results filed as active; i = inactive; ? = inconclusive; nt = no result given; [ ] = another dose, or the depositor's remark. Unless noted, calls follow the shape of the dose curve; as a rule, active = well fitted curve in the direction sought with a large enough effect; inconclusive = small, poorly fitted or top-dose-only effect, or another doubt; inactive = no such curve, though single readings can be large; an effect the other way counts as inactive or inconclusive. Potency is read from the fitted curve at half-maximal effect.

SMILES	HCV inh	VACV mCherry inh	Vaccinia Venus	HCV confirm	HCV host tox
Cc1ccc(-c2c(C#N)c(N)nc3c2CCCCC3)o1	5.5%	nt	nt	nt	nt
O=C(CCl)Nc1cc2[nH]c(=O)[nH]c2cc1Br	6.31µM*	?	?	15.8µM*	?
COC(=O)[C@@H]1C[C@@H](NC(=O)c2cccc3c(C)c(C)[nH]c23)CN1Cc1cccc2ccccc12	nt	6.7%	16.4%	nt	nt
C[C@@H]1CN([C@@H](C)CO)C(=O)c2cc(NC(=O)C3CCCCC3)ccc2O[C@@H](C)CCCCO[C@H]1CN(C)S(=O)(=O)c1ccc(Cl)cc1	nt	i	-27.9%	nt	nt
CCCN(C(=O)CSc1cc(-c2ccccc2)c2ccc(OC)cc2n1)C1CCS(=O)(=O)C1 (stereo not given)	-15.0%	-12.9%	-12.8%	nt	nt
OC(c1ccccc1)c1ccncc1 (stereo not given)	12.5%	i	0.9%	nt	nt
Cc1nn(C)cc1CNc1nc(C)c(-c2ccn(CC3COc4ccccc4O3)n2)s1 (stereo not given)	nt	-8.7%	-9.6%	nt	nt
CCN1C(=O)/C(=C\c2cccs2)C(C(=O)OC)=C1C	3.98µM*	nt	-7.7%	?	?
CCCCn1c(SCn2nnc3ccccc3c2=O)nc2cc(S(N)(=O)=O)ccc21	?	-15.6%	-23.4%	0.0011µM*	-3.4%
COc1ccc(Cl)cc1NC(=O)c1nn(C)c2c1CS(=O)(=O)c1ccccc1-2	nt	-5.5%	-2.2%	nt	nt
COc1cc(N)c(Cl)cc1C(=O)N[C@H]1CCN(CCCOc2ccc(F)cc2)C[C@H]1OC	1.78µM*	-9.5%	-16.5%	4.45µM*	4.0%
C#CCN1C=CC(=O)[C@@H](OC(=O)Nc2ccc(Cl)cc2)[C@H]1c1ccccc1Br	8.91µM*	-5.9%	-6.0%	?	0.6%
CC(=O)N1CCc2cc(CNS(=O)(=O)c3cccs3)ccc21	nt	-12.8%	-11.5%	nt	nt
O=C(NCc1ccc2c(c1)CCN2C(=O)c1ccncc1)c1cccc(Cl)c1	nt	-23.1%	-12.3%	nt	nt
N#Cc1c(CSCC(=O)O)cc(=O)n2c1[nH]c1ccccc12	1.0%	nt	nt	nt	nt
Cc1cc(=O)n(Cc2ccc(Br)cc2F)c2c1c(C)nn2-c1ccccc1	nt	-7.1%	3.2%	nt	nt
Cc1ccc(N=Nc2cc(C)ccc2N)cc1	3.16µM*	i	-9.3%	3.15µM*	?
CCN1CCN(S(=O)(=O)c2ccc(Cl)c(C(=O)N(CC)Cc3ccccc3)c2)CC1	?	-21.9%	-11.7%	nt	nt
O=C1/C(=C/c2ccccc2)C[C@@]2(O)[C@H]3Cc4ccc(O)c5c4[C@@]2(CCN3CC2CC2)C1O5 (stereo not given in full)	3.16µM*	?	10µM*	6.28µM*	9.95µM*
COc1ccc(OC)c2nc(-c3ccc4c(c3)OCO4)ccc12	4.47µM*	?	-20.2%	8.87µM*	24.0%
COc1ccccc1NS(=O)(=O)c1cc(C(=O)NC2CCN(Cc3ccccc3)CC2)ccc1C	5.62µM*	nt	nt	2.8µM*	2.23µM*
O=C1CCN(Cc2ccc(Br)cc2)CCN1[C@H](CO)Cc1ccccc1	?	-21.9%	-20.9%	nt	nt
Cc1cc(OCC(=O)OCC(=O)NC2CCCCCC2)ccc1Cl	5.9%	nt	nt	nt	nt
Cn1c(=O)c2sccc2n2c(CCCC(=O)Nc3ccc(F)c(F)c3)nnc12	nt	-2.7%	-5.0%	nt	nt
COc1ccc(S(=O)(=O)Nc2cccc(-c3ccc(N4CCCCCC4)nn3)c2)c(OC)c1	3.55µM*	-21.3%	-16.3%	19.9µM*	-15.3%
SMILES	HCV inh	VACV mCherry inh	Vaccinia Venus	HCV confirm	HCV host tox
CCC1(c2ccc(F)cc2)NC(=O)N(CC(=O)N2CCN(C(=O)c3ccco3)CC2)C1=O (stereo not given)	-3.2%	-19.0%	-12.1%	nt	nt
CCn1c(-c2cccnc2)nc2cc(NC(=O)COC)cc(C(=O)N3CCOc4ccccc4C3)c21	nt	-13.6%	-11.6%	nt	nt
COc1ccc(N/N=C(/N=Nc2nc(C)cc(=O)[nH]2)c2ccccc2)cc1	4.47µM*	-9.7%[1.46 µM]	-18.1%	7.91µM*	11.2µM*
O=C(Nc1ccc2oc(-c3cccnc3)nc2c1)c1ccc(Br)o1	-1.4%	nt	-15.7%	nt	nt
O=C(NNC(=O)c1cccnc1SCc1cccc([N+](=O)[O-])c1)c1ccc(F)cc1	?	-10.3%	-15.4%	nt	nt
CCn1nnc(-c2ccccc2NC(=O)C(F)(F)F)n1	?	-3.9%	-8.5%	?	-16.9%
COc1cc(Cn2c(=O)sc3ccccc32)ccc1OC(C)C	nt	-19.1%	-16.1%	nt	nt
CCOC(=O)c1c(C)oc2nc(C)nc(NCc3ccccc3Cl)c12	nt	-7.1%	-2.2%	nt	nt
Cc1ccc(C(=O)Nc2ccc(N3CCOCC3)cc2N2CCOCC2)cc1	?	-1.2%	-13.4%	nt	nt
Cc1occc1-c1nnc(SCC(=O)c2ccc(F)cc2)n1Cc1ccco1	?	-15.1%	-16.4%	nt	nt
CCc1c(C)nc2ncnn2c1NCCc1ccc(Cl)cc1	?	-28.1%	-22.0%	7.05µM*	?

Assay outcomes deposited in PubChem BioAssay by National Center for Advancing Translational Sciences (NCATS).
